From the supplement of paper PMC11732987, “Enantioselective OTUD7B fragment discovery through chemoproteomics screening and high-throughput optimisation” (Communications Chemistry, 2025)

Assays:
Test in all cases: log2 ratio of Biotin-Ahx-Ub-VS probe labelling (fragment/DMSO); higher = less target engagement (more negative = stronger competition), active = hit call of the paper (q ≤ 0.05, log2 ratio ≤ -1)
Details in all cases: compound concentration: 200 uM; treatment time: 3 h
USP19 = target: T1, USP19 (UniProt O94966)
T1 sequence (whole entry): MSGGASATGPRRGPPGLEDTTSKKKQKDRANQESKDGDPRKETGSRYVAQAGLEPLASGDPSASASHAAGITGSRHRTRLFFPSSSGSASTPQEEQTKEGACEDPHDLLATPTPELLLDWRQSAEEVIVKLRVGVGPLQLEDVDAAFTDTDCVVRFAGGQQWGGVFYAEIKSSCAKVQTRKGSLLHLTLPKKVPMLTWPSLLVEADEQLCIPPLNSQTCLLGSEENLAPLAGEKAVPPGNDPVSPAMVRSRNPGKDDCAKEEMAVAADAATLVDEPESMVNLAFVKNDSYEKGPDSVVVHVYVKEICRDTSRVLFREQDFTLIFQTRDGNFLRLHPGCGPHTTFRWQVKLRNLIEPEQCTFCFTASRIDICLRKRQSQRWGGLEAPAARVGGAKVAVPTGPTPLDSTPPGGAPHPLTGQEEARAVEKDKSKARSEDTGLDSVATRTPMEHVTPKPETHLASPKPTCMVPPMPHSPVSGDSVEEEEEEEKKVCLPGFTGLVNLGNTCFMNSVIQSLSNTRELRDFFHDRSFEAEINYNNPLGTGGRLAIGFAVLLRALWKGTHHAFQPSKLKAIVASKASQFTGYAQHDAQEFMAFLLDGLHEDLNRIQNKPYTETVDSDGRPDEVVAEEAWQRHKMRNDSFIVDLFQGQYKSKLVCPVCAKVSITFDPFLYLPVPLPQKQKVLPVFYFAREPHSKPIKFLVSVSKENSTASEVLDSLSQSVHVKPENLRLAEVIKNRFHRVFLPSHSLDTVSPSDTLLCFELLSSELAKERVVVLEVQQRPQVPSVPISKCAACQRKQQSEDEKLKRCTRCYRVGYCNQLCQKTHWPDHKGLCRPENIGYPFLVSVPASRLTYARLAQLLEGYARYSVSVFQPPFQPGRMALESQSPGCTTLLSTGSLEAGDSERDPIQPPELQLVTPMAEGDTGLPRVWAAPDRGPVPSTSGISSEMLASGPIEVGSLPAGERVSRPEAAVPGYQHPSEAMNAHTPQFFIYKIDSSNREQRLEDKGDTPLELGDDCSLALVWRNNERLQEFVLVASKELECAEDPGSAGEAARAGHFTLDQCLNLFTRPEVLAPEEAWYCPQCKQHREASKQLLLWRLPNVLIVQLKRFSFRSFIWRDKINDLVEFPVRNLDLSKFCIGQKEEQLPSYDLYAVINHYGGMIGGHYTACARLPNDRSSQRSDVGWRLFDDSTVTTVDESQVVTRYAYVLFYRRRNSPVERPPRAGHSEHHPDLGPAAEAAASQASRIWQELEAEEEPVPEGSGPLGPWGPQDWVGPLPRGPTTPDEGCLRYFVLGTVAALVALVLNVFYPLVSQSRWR
Method in brief: (§1)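 Global-median-normalised Spectronaut label-free quantities were compared by unpaired t-test, and values are average log2 ratios of fragment over vehicle. Only proteins with ≥2 unique peptides were used. HEK293T lysate (495 µg per sample) was treated in triplicate with fragment at 200 µM or vehicle for 3 h and then with Biotin-Ahx-Ub-VS at 0.5 µM final for 1 h. Labelled DUBs were then NeutrAvidin-enriched, digested with LysC and trypsin, and run by diaPASEF LC-MS/MS.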

USP24 = USP24 (UniProt Q9UPU5)
Method in brief: as §1

USP25 = target: T2, USP25 (UniProt Q9UHP3)
T2 sequence (whole entry): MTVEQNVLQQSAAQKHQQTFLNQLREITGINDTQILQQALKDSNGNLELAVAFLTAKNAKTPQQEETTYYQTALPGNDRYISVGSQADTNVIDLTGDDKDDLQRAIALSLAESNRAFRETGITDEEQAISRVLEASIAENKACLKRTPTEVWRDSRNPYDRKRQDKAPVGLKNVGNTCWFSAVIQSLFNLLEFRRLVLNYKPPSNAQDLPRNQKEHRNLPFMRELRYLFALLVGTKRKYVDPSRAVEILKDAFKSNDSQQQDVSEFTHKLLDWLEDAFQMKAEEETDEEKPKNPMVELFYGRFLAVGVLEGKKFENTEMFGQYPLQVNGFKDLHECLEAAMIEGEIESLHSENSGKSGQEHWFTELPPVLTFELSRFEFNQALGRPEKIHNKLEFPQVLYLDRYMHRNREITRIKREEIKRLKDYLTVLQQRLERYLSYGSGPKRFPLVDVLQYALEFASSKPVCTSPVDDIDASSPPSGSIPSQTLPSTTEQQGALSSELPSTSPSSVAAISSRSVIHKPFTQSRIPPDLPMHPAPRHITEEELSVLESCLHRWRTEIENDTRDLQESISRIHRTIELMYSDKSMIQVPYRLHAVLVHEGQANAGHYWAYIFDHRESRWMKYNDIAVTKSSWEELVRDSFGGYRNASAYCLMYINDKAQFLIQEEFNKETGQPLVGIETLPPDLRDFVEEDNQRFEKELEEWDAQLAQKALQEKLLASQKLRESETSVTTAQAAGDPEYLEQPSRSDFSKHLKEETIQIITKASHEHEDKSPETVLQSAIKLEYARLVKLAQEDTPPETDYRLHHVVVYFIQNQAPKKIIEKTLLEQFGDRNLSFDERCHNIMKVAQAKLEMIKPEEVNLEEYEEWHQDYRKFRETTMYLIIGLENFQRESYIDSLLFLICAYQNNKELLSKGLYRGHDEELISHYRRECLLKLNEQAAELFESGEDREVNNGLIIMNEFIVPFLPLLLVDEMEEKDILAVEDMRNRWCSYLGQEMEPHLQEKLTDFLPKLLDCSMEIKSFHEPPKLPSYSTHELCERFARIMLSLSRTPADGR
Method in brief: as §1

USP28 = target: T3, USP28 (UniProt Q96RU2)
T3 sequence (whole entry): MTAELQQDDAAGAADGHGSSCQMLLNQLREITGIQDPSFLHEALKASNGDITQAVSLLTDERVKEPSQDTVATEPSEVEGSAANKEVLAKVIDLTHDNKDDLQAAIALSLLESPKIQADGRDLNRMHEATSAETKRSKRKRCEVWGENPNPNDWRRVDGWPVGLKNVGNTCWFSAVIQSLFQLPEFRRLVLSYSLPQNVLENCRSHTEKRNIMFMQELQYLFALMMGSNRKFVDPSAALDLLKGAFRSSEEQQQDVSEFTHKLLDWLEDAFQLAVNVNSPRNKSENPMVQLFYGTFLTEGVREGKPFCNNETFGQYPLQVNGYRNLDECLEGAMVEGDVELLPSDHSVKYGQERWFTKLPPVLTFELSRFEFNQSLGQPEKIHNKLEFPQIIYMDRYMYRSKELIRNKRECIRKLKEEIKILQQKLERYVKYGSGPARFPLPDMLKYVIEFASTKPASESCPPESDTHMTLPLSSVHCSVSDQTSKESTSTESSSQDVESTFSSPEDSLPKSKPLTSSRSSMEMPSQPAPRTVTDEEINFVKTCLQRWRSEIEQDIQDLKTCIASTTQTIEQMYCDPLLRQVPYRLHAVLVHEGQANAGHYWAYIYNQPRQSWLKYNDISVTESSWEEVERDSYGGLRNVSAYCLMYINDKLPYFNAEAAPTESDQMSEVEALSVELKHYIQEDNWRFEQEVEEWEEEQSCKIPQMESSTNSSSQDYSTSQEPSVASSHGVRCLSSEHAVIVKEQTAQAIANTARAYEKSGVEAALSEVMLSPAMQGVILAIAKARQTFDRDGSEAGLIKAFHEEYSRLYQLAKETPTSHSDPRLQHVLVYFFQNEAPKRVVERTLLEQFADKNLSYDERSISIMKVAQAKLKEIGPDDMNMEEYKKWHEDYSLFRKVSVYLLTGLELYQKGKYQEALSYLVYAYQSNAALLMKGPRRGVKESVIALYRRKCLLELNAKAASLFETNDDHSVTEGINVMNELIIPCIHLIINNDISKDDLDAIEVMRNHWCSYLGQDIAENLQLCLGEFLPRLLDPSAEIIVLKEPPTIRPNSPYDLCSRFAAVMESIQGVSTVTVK
Method in brief: as §1

Measured: log2 ratio of Biotin-Ahx-Ub-VS probe labelling

USP24, sequence (Q9UPU5 whole entry): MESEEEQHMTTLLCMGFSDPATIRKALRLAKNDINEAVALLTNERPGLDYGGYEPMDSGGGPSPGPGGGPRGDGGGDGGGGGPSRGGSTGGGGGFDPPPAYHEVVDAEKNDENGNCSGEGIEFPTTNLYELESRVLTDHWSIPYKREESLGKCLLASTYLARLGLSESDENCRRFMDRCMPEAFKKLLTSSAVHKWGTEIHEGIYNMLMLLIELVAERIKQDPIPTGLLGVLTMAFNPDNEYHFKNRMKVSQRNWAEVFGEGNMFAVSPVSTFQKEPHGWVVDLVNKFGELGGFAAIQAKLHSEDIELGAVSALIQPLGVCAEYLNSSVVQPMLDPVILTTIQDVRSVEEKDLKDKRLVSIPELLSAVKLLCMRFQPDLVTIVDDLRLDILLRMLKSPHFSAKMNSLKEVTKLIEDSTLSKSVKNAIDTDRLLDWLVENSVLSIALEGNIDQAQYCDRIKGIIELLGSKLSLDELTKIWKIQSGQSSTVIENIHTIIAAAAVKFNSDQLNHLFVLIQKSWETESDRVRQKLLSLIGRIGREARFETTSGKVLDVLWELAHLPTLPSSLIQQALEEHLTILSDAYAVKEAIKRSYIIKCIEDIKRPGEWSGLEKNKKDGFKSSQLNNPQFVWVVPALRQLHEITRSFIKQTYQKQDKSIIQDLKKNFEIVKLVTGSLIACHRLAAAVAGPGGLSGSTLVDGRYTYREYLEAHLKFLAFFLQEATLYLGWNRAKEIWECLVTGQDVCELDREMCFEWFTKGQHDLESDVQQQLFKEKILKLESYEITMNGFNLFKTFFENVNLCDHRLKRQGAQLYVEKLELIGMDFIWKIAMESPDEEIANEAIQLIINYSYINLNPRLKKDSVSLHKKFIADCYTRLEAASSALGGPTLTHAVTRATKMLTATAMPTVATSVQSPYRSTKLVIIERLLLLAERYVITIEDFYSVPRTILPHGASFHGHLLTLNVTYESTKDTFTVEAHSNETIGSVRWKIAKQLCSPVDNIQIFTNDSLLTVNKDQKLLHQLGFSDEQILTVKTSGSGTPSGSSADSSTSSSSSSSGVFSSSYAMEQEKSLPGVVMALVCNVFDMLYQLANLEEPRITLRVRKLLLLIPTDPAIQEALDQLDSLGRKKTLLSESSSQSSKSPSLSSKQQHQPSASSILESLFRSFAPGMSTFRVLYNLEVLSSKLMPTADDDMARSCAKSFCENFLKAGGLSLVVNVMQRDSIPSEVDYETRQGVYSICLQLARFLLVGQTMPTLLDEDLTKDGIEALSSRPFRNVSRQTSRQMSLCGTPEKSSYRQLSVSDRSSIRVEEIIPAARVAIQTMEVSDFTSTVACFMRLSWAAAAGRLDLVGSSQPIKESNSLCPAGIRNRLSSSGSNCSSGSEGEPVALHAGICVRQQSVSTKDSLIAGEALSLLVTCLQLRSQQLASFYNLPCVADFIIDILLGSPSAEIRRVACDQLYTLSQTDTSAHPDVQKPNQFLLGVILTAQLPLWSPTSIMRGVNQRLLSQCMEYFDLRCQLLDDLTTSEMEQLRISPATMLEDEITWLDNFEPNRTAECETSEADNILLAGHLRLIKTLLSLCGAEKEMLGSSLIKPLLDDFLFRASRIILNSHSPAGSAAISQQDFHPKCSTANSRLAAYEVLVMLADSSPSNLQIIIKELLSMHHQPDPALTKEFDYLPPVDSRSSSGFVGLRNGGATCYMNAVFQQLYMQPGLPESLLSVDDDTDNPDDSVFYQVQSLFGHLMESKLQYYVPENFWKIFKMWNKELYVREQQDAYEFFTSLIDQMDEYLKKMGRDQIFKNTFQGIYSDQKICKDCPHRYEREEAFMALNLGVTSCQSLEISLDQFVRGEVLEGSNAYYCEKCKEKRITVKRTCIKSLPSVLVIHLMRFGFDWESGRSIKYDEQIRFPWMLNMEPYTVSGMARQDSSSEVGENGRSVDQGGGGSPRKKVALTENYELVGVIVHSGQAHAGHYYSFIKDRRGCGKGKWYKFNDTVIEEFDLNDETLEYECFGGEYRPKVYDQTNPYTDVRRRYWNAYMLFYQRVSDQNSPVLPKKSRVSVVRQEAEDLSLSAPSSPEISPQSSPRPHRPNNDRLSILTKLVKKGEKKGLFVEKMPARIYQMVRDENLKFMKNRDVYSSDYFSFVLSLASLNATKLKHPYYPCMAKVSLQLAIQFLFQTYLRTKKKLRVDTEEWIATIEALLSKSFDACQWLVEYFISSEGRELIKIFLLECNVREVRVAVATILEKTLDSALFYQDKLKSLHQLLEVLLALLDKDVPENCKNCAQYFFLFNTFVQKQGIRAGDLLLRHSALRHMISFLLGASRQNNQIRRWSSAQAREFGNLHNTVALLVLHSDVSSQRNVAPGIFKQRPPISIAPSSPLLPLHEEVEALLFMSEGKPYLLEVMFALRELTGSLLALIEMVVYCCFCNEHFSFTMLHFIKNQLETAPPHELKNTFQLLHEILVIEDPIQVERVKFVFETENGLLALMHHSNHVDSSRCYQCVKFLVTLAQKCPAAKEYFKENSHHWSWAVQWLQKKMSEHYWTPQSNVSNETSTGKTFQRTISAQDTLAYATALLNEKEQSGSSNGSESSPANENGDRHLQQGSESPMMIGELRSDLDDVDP

O=C(CCl)NCC(=O)N1CCCC1
inactive: USP19 0.114 | USP24 -0.074 | USP25 0.037 | USP28 -0.302
